Results: the supplement of paper PMC10646978
± gives the standard deviation.

What was measured:
Details in all cases: modulator concentration 10 µM
[1] = system: RAW-Dual (murine macrophage reporter line); test: NF-kB reporter (SEAP) activity fold change vs agonist alone; higher = enhanced NF-kB activity
Summary of the method: (§1)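 Overnight stimulation with a PRR agonist followed pre-incubation for 1 hour at 37 °C with compound at 10 μM final. This was done in RAW-Dual murine macrophage reporter cells seeded at 50 000 per well in 384-well plates. NF-κB (SEAP, QUANTI-Blue absorbance at 620 nm) and IRF (Lucia luciferase, QUANTI-Luc luminescence) were read from the supernatant. Each reporter's fold change relative to the mean agonist-only control on the same plate was averaged over replicate plates.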

[2] = system: RAW-Dual (murine macrophage reporter line); test: IRF reporter (Lucia luciferase) activity fold change vs agonist alone; higher = enhanced IRF activity
Summary of the method: as §1

[3] = system: RAW-Dual (murine macrophage reporter line); test: viability score (confluency relative to resting cells, overnight) (fraction); higher = more viable, active = viable (0.7 or more)
Summary of the method: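 RAW-Dual macrophages in 384-well plates were exposed overnight to compound at 10 μM final. Confluency was imaged with IncuCyte, and two confluency masks were generated with IncuCyte software over all imaged wells. The viability score is confluency expressed relative to resting cells. Compounds were called viable if both masks exceeded 70% of resting cells.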

[4] = agonist: CpG ODN 1826 0.5 ug/mL

COC(=O)C1=CN(CC2CCCO2)C=C(C(=O)OC)C1c1ccc(OC)cc1 (stereo unspecified)
NF-kB reporter [1, 4]: 1.1 ± 0.063 | NF-kB reporter ([1]; agonist: LPS 0.1 ug/mL): 1.04 ± 0.079 | NF-kB reporter ([1]; agonist: MPLA […]): 1.09 ± 0.036 | IRF reporter ([2]; agonist: 3'3'-cGAMP 10 ug/mL): 0.913 ± 0.037 | IRF reporter ([2]; agonist: LPS 0.1 ug/mL): 0.993 ± 0.057 | IRF reporter ([2]; agonist: MPLA […]): 1.04 ± 0.1 | viability score [3]: 0.993 (active)

Cc1cc(=O)[nH]c(-n2nc(C)c(CCC(=O)N3CCN(C)CC3)c2C)n1
NF-kB reporter [1, 4]: 1.16 ± 0.092 | NF-kB reporter ([1]; agonist: LPS 0.1 ug/mL): 1.13 ± 0.089 | NF-kB reporter ([1]; agonist: MPLA […]): 0.977 ± 0.028 | IRF reporter ([2]; agonist: 3'3'-cGAMP 10 ug/mL): 1.01 ± 0.084 | IRF reporter ([2]; agonist: LPS 0.1 ug/mL): 1.05 ± 0.12 | IRF reporter ([2]; agonist: MPLA […]): 0.931 ± 0.095 | viability score [3]: 0.994 (active)

Cc1cccc(NC(=O)Cc2c(C)nc(SCc3ccccc3F)[nH]c2=O)c1C
NF-kB reporter [1, 4]: 0.996 ± 0.059 | NF-kB reporter ([1]; agonist: LPS 0.1 ug/mL): 1.13 ± 0.088 | NF-kB reporter ([1]; agonist: MPLA […]): 1.03 ± 0.081 | IRF reporter ([2]; agonist: 3'3'-cGAMP 10 ug/mL): 0.938 ± 0.043 | IRF reporter ([2]; agonist: LPS 0.1 ug/mL): 0.97 ± 0.081 | IRF reporter ([2]; agonist: MPLA […]): 0.937 ± 0.21 | viability score [3]: 0.997 (active)

Cc1cccc(C(=O)Nc2cccc([N+](=O)[O-])c2C)c1
NF-kB reporter [1, 4]: 1.1 ± 0.067 | NF-kB reporter ([1]; agonist: LPS 0.1 ug/mL): 1 ± 0.062 | NF-kB reporter ([1]; agonist: MPLA […]): 0.86 ± 0.095 | IRF reporter ([2]; agonist: 3'3'-cGAMP 10 ug/mL): 0.964 ± 0.04 | IRF reporter ([2]; agonist: LPS 0.1 ug/mL): 1.33 ± 0.15 | IRF reporter ([2]; agonist: MPLA […]): 1.12 ± 0.099 | viability score [3]: 0.992 (active)

O=S(=O)(Cc1cccc(Cl)c1)N1C2CCC1CC(Oc1cccnc1)C2 (stereo unspecified)
NF-kB reporter [1, 4]: 1.07 ± 0.064 | NF-kB reporter ([1]; agonist: LPS 0.1 ug/mL): 1.13 ± 0.1 | NF-kB reporter ([1]; agonist: MPLA […]): 1.08 ± 0.039 | IRF reporter ([2]; agonist: 3'3'-cGAMP 10 ug/mL): 0.96 ± 0.064 | IRF reporter ([2]; agonist: LPS 0.1 ug/mL): 1.12 ± 0.063 | IRF reporter ([2]; agonist: MPLA […]): 1.2 ± 0.12 | viability score [3]: 1 (active)

O=C(NCC#CCN1CCc2ccccc2C1)c1cccc(Br)c1
NF-kB reporter [1, 4]: 0.87 ± 0.043 | NF-kB reporter ([1]; agonist: LPS 0.1 ug/mL): 1.12 ± 0.095 | NF-kB reporter ([1]; agonist: MPLA […]): 0.94 ± 0.057 | IRF reporter ([2]; agonist: 3'3'-cGAMP 10 ug/mL): 1.01 ± 0.057 | IRF reporter ([2]; agonist: LPS 0.1 ug/mL): 1.14 ± 0.069 | IRF reporter ([2]; agonist: MPLA […]): 1.26 ± 0.12 | viability score [3]: 1.01 (active)

CC(O)Cn1cnc2c1c(=O)n(C)c(=O)n2C (stereo unspecified)
NF-kB reporter [1, 4]: 1.06 ± 0.082 | NF-kB reporter ([1]; agonist: LPS 0.1 ug/mL): 1.06 ± 0.065 | NF-kB reporter ([1]; agonist: MPLA […]): 1.01 ± 0.036 | IRF reporter ([2]; agonist: 3'3'-cGAMP 10 ug/mL): 0.99 ± 0.07 | IRF reporter ([2]; agonist: LPS 0.1 ug/mL): 0.972 ± 0.11 | IRF reporter ([2]; agonist: MPLA […]): 0.957 ± 0.11 | viability score [3]: 0.998 (active)

O=C(C=Cc1cc([N+](=O)[O-])ccc1O)c1ccc(Cl)cc1
NF-kB reporter [1, 4]: 0.614 ± 0.052 | NF-kB reporter ([1]; agonist: LPS 0.1 ug/mL): 0.81 ± 0.046 | NF-kB reporter ([1]; agonist: MPLA […]): 1.26 ± 0.21 | IRF reporter ([2]; agonist: 3'3'-cGAMP 10 ug/mL): 0.496 ± 0.023 | IRF reporter ([2]; agonist: LPS 0.1 ug/mL): 1.28 ± 0.074 | IRF reporter ([2]; agonist: MPLA […]): 1.25 ± 0.11 | viability score [3]: 0.983 (active)

Nc1ccccc1NC(=O)c1ccc(CNc2nccc(-c3cccnc3)n2)cc1
NF-kB reporter [1, 4]: 2.46 ± 0.12 | NF-kB reporter ([1]; agonist: LPS 0.1 ug/mL): 1.73 ± 0.15 | NF-kB reporter ([1]; agonist: MPLA […]): 2.58 ± 0.15 | IRF reporter ([2]; agonist: 3'3'-cGAMP 10 ug/mL): 0.0523 ± 0.0046 | IRF reporter ([2]; agonist: LPS 0.1 ug/mL): 0.16 ± 0.016 | IRF reporter ([2]; agonist: MPLA […]): 0.186 ± 0.051 | viability score [3]: 0.56 (inactive)

COC(=O)C1=C(C)NC(C)=C(C(=O)O[C@@H]2CCCN(Cc3ccccc3)C2)[C@@H]1c1cccc([N+](=O)[O-])c1.Cl
NF-kB reporter [1, 4]: 0.323 ± 0.024 | NF-kB reporter ([1]; agonist: LPS 0.1 ug/mL): 0.587 ± 0.034 | NF-kB reporter ([1]; agonist: MPLA […]): 1.31 ± 0.036 | IRF reporter ([2]; agonist: 3'3'-cGAMP 10 ug/mL): 0.31 ± 0.018 | IRF reporter ([2]; agonist: LPS 0.1 ug/mL): 1.05 ± 0.12 | IRF reporter ([2]; agonist: MPLA […]): 1.25 ± 0.18 | viability score [3]: 0.997 (active)

C[C@@H](O[C@H]1OCCN(Cc2nc(=O)[nH][nH]2)[C@H]1c1ccc(F)cc1)c1cc(C(F)(F)F)cc(C(F)(F)F)c1 [Prestw-1600]
NF-kB reporter [1, 4]: 0.345 ± 0.022 | NF-kB reporter ([1]; agonist: LPS 0.1 ug/mL): 0.516 ± 0.058 | NF-kB reporter ([1]; agonist: MPLA […]): 0.333 ± 0.023 | IRF reporter ([2]; agonist: 3'3'-cGAMP 10 ug/mL): 1.64 ± 0.067 | IRF reporter ([2]; agonist: LPS 0.1 ug/mL): 1.23 ± 0.078 | IRF reporter ([2]; agonist: MPLA […]): 0.969 ± 0.13 | viability score [3]: 0.264 (inactive)

Cc1cnc2c(c1SCC(=O)N1CCc3ccccc31)c(=O)n(C)c(=O)n2C
NF-kB reporter [1, 4]: 1.01 ± 0.057 | NF-kB reporter ([1]; agonist: LPS 0.1 ug/mL): 1.22 ± 0.18 | NF-kB reporter ([1]; agonist: MPLA […]): 0.916 ± 0.069 | IRF reporter ([2]; agonist: 3'3'-cGAMP 10 ug/mL): 1.01 ± 0.051 | IRF reporter ([2]; agonist: LPS 0.1 ug/mL): 1.17 ± 0.15 | IRF reporter ([2]; agonist: MPLA […]): 1.14 ± 0.25 | viability score [3]: 1.01 (active)

COCCCNC(=O)C1CCCN(c2ccc(Sc3ccc(Br)cc3)nn2)C1 (stereo unspecified)
NF-kB reporter [1, 4]: 0.99 ± 0.1 | NF-kB reporter ([1]; agonist: LPS 0.1 ug/mL): 1.1 ± 0.095 | NF-kB reporter ([1]; agonist: MPLA […]): 1.15 ± 0.11 | IRF reporter ([2]; agonist: 3'3'-cGAMP 10 ug/mL): 0.84 ± 0.03 | IRF reporter ([2]; agonist: LPS 0.1 ug/mL): 0.966 ± 0.076 | IRF reporter ([2]; agonist: MPLA […]): 0.779 ± 0.2 | viability score [3]: 0.993 (active)
